Here are results for ten compounds from PubChem BioAssay AID1053128 (The Scripps Research Institute Molecular Screening Center, 2014).

Molecules are shown by their SMILES. Unmarked numbers belong to inactive results. No rule for the calls is given here.

The term IC50 denotes the point on the concentration scale where inhibition reaches its midpoint.

This assay is described as follows: DD(E) peptide probe displacement potency, late-stage follow-up, counter-screen for fibrin DD(E)-Tn6 binding project, biochemical, fluorescence polarization, dose response (AID 1053128). Particulars: Fluorescence polarization counterscreen, Tn6 peptide/DD(E) assay. A general note: The purpose of a counterscreen is to sort out artefacts and off-target activity.
With `Cc1cc(C)c(S(=O)(=O)NCCn2c(C)cc3ccccc32)c(C)c1`, the IC50 is more than 83.3 µM.
As to `O=C(O)CCCNc1cc(N2CCN(C(=O)c3ccco3)CC2)c2noc3c2c1C(=O)c1ccccc1-3`, the IC50 is more than 83.3 µM.
With `Cc1cc2c(cc1S(=O)(=O)N1CCN(c3cccc(C)c3C)CC1)OCCN2C` the figure was more than 83.3 µM.
As for `Cc1cc2cc(CNC(=O)c3ccc(S(=O)(=O)N4CCOCC4)cc3)ccc2n1C`, the figure is more than 83.3 µM; as for `N#CC1=C(N)Oc2ccc3ccc(O)cc3c2C1c1ccsc1` (stereo not given), more than 83.3 µM; as for `Cc1cc2cc(CNS(=O)(=O)c3ccc4ccccc4c3)ccc2n1C`, more than 83.3 µM.
For `COc1ccc2ccccc2c1C(O)c1nccn1C` (stereo not given), the IC50 is more than 83.3 µM.
Regarding `CN1C(=O)NC(c2ccccc2[N+](=O)[O-])C2=C1CCCC2=O` (stereo not given), the IC50 is more than 83.3 µM.
With `NS(=O)(=O)c1ccc(NS(=O)(=O)c2ccc(NC(=O)c3ccc(-c4ccccc4)cc3)cc2)cc1` the figure was more than 83.3 µM.
For `CCn1c(CSc2n[nH]c(N)n2)nc2cc(C(=O)O)ccc21`, the IC50 is more than 83.3 µM.
